The subject of assay [1] is Human papillomavirus type 1a protein E7 (residues 44-93). As to the kind of experiment: small molecules binding HPV E7 44-93 – biochemical, small-molecule microarray, residues 44-93, 635 nm fluorescence, primary screen (AID 1108).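 Note: E7 fragment applied at 1 µg/mL in TBST for 1 h at 4 C; score combines spot fluorescence with its signal to noise ratio.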 As to conditions: fluorescence 635 nm, higher = more signal.
Assay [2] can be described thus: hepatitis C replication reporter changes, two-sided – Huh7 cells, luciferase reporter, HCV replication inhibitor project, primary screen (AID 1109).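 Note: huh7 hepatoma cells harbouring a luciferase neomycin HCV replicon reporter; luciferase luminescence as measure of HCV replicon replication; test concentration not given here.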 As to conditions: Huh7 HCV replicon luciferase reporter, 48 h; higher = more signal. A general note: Reporter assays use an easily measured gene product as a stand-in for the process of interest.
For assay [3], the target named is Left-right determination factor 2 (Homo sapiens) (UniProt O00292). As to the kind of experiment: small molecules binding LEFTY2 protein – biochemical, small-molecule microarray, 635 nm fluorescence scan, primary screen (AID 1110). As to conditions: higher = more signal.
Assay [4] concerns the target Calmodulin-1 (Homo sapiens) (UniProt P0DP23). The assay is described as follows: small molecules binding calmodulin-1 with EGTA – biochemical, small-molecule microarray, Cy5-labelled CALM1, profiling panel (AID 1111).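 Note: labelled calmodulin applied in Tris saline Tween buffer holding calcium plus EGTA and DTT.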 As to conditions: Cy5-CALM1 binding fluorescence, higher = more signal.
The target is the same in assay [5]. The assay is described as follows: small molecules binding Ca-loaded calmodulin-1 – biochemical, small-molecule microarray, Cy5-labelled CALM1, plus calcium, artefact control for SMM control-protein annotation, profiling panel (AID 1112).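 Note: score merges spot fluorescence with signal to noise from triplicate slides.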 As to conditions: Cy5-CALM1 binding fluorescence, higher = more signal.
The nature of assay [6]: probe aWnt5a binding to arrayed compounds – biochemical, biotinylated probe, 635/667 nm fluorescence, primary screen (AID 1113).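 Note: score merges 667 nm fluorescence intensity with signal-to-noise per printed feature.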 As to conditions: small-molecule microarray, higher = more signal.
A short description of assay [7]: probe aShh binding to arrayed compounds – biochemical, biotinylated probe, 635/667 nm fluorescence, primary screen (AID 1114).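 Note: probe is biotin-labelled aShh protein from a stem cell growth factor screen; measures binding of labelled protein to compounds printed on the slide; score merges feature fluorescence at 667 nm with signal-to-noise.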 As to conditions: small-molecule microarray, higher = more signal.
Assay [8] can be described thus: probe aNog binding to arrayed compounds – biochemical, biotinylated probe, 635/667 nm fluorescence, primary screen (AID 1115).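 Note: probe is biotinylated aNog protein used at 0.15 µg/mL for 1 h at 4 C; z-score combines 667 nm fluorescence of each spot with its signal to noise.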 As to conditions: small-molecule microarray, higher = more signal.
Assay [9] has as its target Torsin-1A-interacting protein 1 (Homo sapiens) (UniProt Q5JTV8). As to the kind of experiment: compound microarray binding of lysate hLAP1 – cell lysate, small-molecule microarray, COS7 lysate, 635/667 nm fluorescence, primary screen (AID 1116). As to conditions: 635 nm fluorescence, higher = more signal.
The target in assay [10] is Alpha-bungarotoxin (Bungarus multicinctus) (UniProt P60615). The assay is described as follows: compounds binding labelled alpha-BTX control protein – biochemical, small-molecule microarray, Alexa647 label, 635/667 nm fluorescence, artefact control for SMM control protein annotation, profiling panel (AID 1117). As to conditions: alpha-BTX-A647 binding fluorescence, higher = more signal.

Assay [11] concerns the target Albumin (Bos taurus) (UniProt P02769). As to the kind of experiment: compounds binding labelled BSA control protein – biochemical, small-molecule microarray, Alexa647 label, 635/667 nm fluorescence, artefact control for SMM control protein annotation, profiling panel (AID 1118).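 Note: score merges 667 nm emission intensity and signal-to-noise per printed compound spot.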 As to conditions: BSA-A647 binding, fluorescence 635 nm, higher = more signal.
Assay [12] can be described thus: probe aXIP binding to arrayed compounds – biochemical, NeuroSMM set, 635/667 nm fluorescence, primary screen (AID 1119).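 Note: probe is the protein aXip251-270 applied at 1 µg/mL to compound-printed slides; binding of probe to printed compounds measured as 667 nm fluorescence plus signal to noise.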 As to conditions: small-molecule microarray, higher = more signal, called active from +8 up or from −8 down.
The nature of assay [13]: probe aNOTCH3 binding on compound microarray – biochemical, small-molecule microarray, 635/667 nm fluorescence, primary screen (AID 1120).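 Note: probe is a biotin-tagged antibody raised against NOTCH3 rather than NOTCH3 protein; score merges spot fluorescence near 667 nm with spot signal to noise.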 As to conditions: higher = more signal.
Assay [14] is described as follows: probe aNOTCH2 binding on compound microarray – biochemical, small-molecule microarray, 635/667 nm fluorescence, primary screen (AID 1121).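 Note: score merges feature fluorescence read at 667 nm with its signal to noise.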 As to conditions: higher = more signal.
Assay [15] has as its target Carbonic anhydrase 2 (Homo sapiens) (UniProt P00918). The assay is described as follows: compounds binding carbonic anhydrase 2 – biochemical, small-molecule microarray, Alexa647-labelled CAII, profiling panel (AID 1122). As to conditions: CAII-A647 binding fluorescence, higher = more signal.
The nature of assay [16]: COS7 lysate on small-molecule microarray, probe aHis, 635 nm (AID 1123).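 Note: z-score combines 667nm fluorescence intensity with signal-to-noise per printed compound spot.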 As to conditions: COS7 cell lysate, fluorescence, higher = more signal.
Assay [17] in a line: probe aLAP1 signal on lysate-treated microarray – cell lysate, small-molecule microarray, COS7 lysate, primary screen (AID 1124).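 Note: lysate comes from COS7 cells expressing LAP1 and is applied at 0.3 µg/mL; score merges spot fluorescence near 667 nm with signal-to-noise over triplicate slides.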 As to conditions: probe aLAP1, fluorescence, higher = more signal.
Assay [18] relates to Sam68 (KHDRBS1). As to the kind of experiment: compounds binding KHDRBS1 protein – biochemical, small-molecule microarray, 635 nm fluorescence, primary screen (AID 1125).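 Note: score merges 667 nm channel intensity with signal to noise over triplicate slides.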 As to conditions: higher = more signal.
Assay [19] deals with Chordin-like protein 2 (CHRDL2). The assay is described as follows: compounds binding chordin-like 2 – biochemical, small-molecule microarray, 635 nm fluorescence, primary screen (AID 1126).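 Note: printed compound slides probed with Chrdl2 protein at 4 µg/mL for 1 h at 4 C; score merges 667 nm emission intensity with signal to noise over three replicate slides.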 As to conditions: fluorescence 635 nm, higher = more signal.
Assay [20] deals with Concanavalin-A (Canavalia ensiformis) (UniProt P02866). As to the kind of experiment: compounds binding concanavalin A lectin – biochemical, small-molecule microarray, Alexa647 label, 635 nm, artefact control for SMM control protein annotation, primary screen (AID 1127).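 Note: z combines 667 nm emission intensity with signal-to-noise across three replicate slides.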 As to conditions: ConA-A647 binding fluorescence, higher = more signal.

Activity calls are given as the source filed them.

Concanavalin-A (Canavalia ensiformis), sequence (P02866 whole entry, looked up): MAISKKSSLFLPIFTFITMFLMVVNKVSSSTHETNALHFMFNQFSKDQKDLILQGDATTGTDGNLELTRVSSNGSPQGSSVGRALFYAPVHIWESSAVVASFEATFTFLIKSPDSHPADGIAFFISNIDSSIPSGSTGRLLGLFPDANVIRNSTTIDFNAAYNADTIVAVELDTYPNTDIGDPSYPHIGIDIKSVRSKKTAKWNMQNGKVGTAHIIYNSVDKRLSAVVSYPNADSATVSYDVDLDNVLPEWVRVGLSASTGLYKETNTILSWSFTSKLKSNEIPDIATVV
Alpha-bungarotoxin (Bungarus multicinctus), sequence (P60615 whole entry, looked up): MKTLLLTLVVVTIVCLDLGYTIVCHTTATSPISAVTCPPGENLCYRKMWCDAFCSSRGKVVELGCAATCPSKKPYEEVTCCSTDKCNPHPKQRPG
Left-right determination factor 2 (Homo sapiens), sequence (O00292 whole entry, looked up): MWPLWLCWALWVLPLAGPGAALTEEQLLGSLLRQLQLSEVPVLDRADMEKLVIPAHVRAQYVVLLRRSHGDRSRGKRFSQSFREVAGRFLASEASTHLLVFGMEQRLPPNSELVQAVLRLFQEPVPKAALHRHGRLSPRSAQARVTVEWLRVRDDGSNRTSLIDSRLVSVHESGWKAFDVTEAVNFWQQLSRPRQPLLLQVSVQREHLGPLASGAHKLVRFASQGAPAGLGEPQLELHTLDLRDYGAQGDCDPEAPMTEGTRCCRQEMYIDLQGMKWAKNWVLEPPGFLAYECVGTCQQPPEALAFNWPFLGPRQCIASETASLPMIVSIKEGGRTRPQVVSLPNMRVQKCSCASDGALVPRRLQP
Torsin-1A-interacting protein 1 (Homo sapiens), sequence (Q5JTV8 whole entry, looked up): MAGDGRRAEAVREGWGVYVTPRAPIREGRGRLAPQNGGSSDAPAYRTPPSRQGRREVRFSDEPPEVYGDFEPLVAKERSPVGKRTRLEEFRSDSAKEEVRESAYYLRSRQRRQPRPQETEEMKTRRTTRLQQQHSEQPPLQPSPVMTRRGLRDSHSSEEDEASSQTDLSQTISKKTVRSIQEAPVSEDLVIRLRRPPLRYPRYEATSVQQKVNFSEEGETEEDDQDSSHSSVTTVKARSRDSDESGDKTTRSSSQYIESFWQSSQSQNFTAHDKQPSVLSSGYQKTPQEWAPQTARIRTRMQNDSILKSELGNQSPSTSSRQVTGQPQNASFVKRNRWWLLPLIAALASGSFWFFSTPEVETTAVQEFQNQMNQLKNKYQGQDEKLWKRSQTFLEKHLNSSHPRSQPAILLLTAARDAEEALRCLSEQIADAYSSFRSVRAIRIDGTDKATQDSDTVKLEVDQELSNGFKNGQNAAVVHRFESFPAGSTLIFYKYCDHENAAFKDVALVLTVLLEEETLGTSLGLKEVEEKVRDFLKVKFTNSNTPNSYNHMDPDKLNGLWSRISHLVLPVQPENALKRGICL
Albumin (Bos taurus), sequence (P02769 whole entry, looked up): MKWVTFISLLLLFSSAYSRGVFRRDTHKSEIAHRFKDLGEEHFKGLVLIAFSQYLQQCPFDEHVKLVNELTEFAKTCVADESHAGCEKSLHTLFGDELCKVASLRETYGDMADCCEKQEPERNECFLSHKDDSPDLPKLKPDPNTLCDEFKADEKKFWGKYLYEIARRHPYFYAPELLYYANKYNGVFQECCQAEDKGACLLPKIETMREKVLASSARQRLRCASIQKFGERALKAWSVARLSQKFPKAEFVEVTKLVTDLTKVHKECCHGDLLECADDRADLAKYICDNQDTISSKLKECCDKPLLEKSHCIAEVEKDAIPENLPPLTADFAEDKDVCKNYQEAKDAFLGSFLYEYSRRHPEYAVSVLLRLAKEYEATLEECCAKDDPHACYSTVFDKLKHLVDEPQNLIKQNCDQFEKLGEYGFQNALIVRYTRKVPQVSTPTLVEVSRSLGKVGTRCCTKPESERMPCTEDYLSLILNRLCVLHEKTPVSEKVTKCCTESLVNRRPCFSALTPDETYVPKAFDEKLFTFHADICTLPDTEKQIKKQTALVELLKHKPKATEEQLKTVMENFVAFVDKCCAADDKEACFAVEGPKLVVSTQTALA

Turning to `C[N+](C)(C)CCCCNC(=O)[C@H]1C[C@H]2C(=O)NCC(=O)N2[C@H]1c1cccc(OCCO)c1`, the composite z-score in assay [1] was 0.296; in [3], 1.17; in assay [4] it was -1.68; in [5], -1.96; in assay [6], 0.0618; in [7], 0.147. Moreover, the composite z-score in [8] is -0.178; in assay [9] it was 0.724; in assay [10], 0.804; in assay [11], -1.39; in assay [13], 0.147; in assay [14], -0.112. The composite z-score in assay [15] worked out at 0.454; in [16] it was 0.961; in [17], 0.258; in [18], 1.05; in assay [19], 1.45; in assay [20], 1.12. In assay [2], the z-score was -0.651. Moreover, the composite Z-score in assay [12] is 1.49 (inactive).

For `CC(=O)NCCCC[C@@H]1NC(=O)[C@H]2C[C@@H](C(=O)NCCCCCCN(C)C)[C@@H](c3ccc(O)cc3)N2C1=O`, the composite z-score in assay [1] was 0.19; in assay [3] it was 0.851; in assay [4], -0.382; in assay [5], -1.53; in assay [6], -0.154; in assay [7] it was 0.23. Besides, the composite z-score was 0.512 in assay [8]; 1.85 in assay [9]; 2.01 in assay [10]; -0.546 in assay [11]; 0.029 in [13]; -0.0626 in assay [14]. Moreover, the composite z-score in assay [15] is 0.365; in assay [16], 2.16; in assay [17], -0.1; in assay [18] it was 1.31; in assay [19], 1.09; in assay [20] it was 1.18. The molecule further registered a z-score in assay [2] of 1.87. For the same molecule, the composite Z-score in assay [12] is 1.44 (inactive).

Consider `CO[C@H]1COC(=O)CC=C[C@H](C)COC(=O)[C@@H](OCc2ccccc2)C=C[C@@H]1C`, for which the composite z-score is -0.217 in assay [1]; 1.5 in assay [3]; -1.51 in [4]; -2.68 in assay [5]; -0.286 in [6]; -0.283 in [7]. In addition, the composite z-score was -0.424 in assay [8]; 0.237 in assay [9]; -0.74 in [10]; -0.877 in assay [11]; -0.308 in assay [13]; -0.14 in assay [14]. For the same molecule, the composite z-score was -0.394 in [15]; -0.234 in assay [16]; 0.0842 in assay [17]; 0.379 in assay [18]; 1.51 in assay [19]; -0.602 in assay [20]. Also, in assay [2], the z-score came to 0.165. In addition, in assay [12], the composite Z-score was 2.71 (inactive).

Regarding `C[C@H]1NC(=O)[C@@H](C)NC(=O)[C@@]23C(=O)N[C@@H](Cc4ccccc4)C2[C@H](C)[C@@]2(C)O[C@H]2C3/C=C/C/C=C\CNC1=O` (stereo not given in full), the composite z-score was -0.569 in assay [1]; 0.182 in assay [3]; -0.809 in assay [4]; -1.32 in assay [5]; -0.0758 in assay [6]; -0.221 in assay [7]. The composite z-score in [8] was -0.0684; in [9], -0.485; in [10] it was 0.393; in assay [11], -0.631; in [13], -0.195; in [14], -0.126. The composite z-score in assay [15] was 0.502; in [16], -0.482; in [17], -0.599; in [18] it was -0.344; in assay [19], 0.274; in [20] it was -0.888. Further, the z-score in [2] is -0.175. Moreover, in assay [12], the composite Z-score is 0.0894 (inactive).

Turning to `CCOC(=O)C[C@H]1[C@H](OC(=O)c2cc3ccccc3oc2=O)[C@@H](NC(=O)C2CCCCC2)c2cc(OCCCO)ccc2N1C(=O)c1ccc2ccccc2n1`, the composite z-score in assay [1] was 1.03; in assay [3] it was 0.4; in assay [4], 0.242; in [5], -0.137; in [6], -0.0721; in assay [7], 0.225. Besides, the composite z-score is -0.188 in assay [8]; 0.767 in assay [9]; 0.131 in assay [10]; 0.596 in assay [11]; -0.0311 in assay [13]; -0.115 in assay [14]. In addition, the composite z-score in assay [15] was 0.0744; in [16], 0.801; in assay [17], -0.108; in assay [18], 1.06; in assay [19], 0.544; in assay [20], 0.953. In [2], this molecule gave a z-score of -0.26. In addition, in assay [12], the composite Z-score is -0.0789 (inactive).

On to `C[C@H]1COC(=O)[C@@H]2CCCN2C(=O)[C@@H](C)COC(=O)[C@@H]2CCCN2C1=O`, for which the composite z-score in assay [1] was -0.663; in assay [3] it was 0.417; in [4] it was -0.835; in assay [5], -1.09; in assay [6], -0.124; in assay [7], -0.0626. Further, the composite z-score in [8] was -0.367; in [9] it was -0.392; in [10], -0.394; in assay [11], -0.503; in assay [13], -0.241; in assay [14], -0.108. Besides, the composite z-score in [15] is -0.525; in [16] it was -0.99; in assay [17], -0.111; in assay [18], -1.02; in [19], 0.296; in assay [20], -0.0254. The z-score in assay [2] was -0.004. Further, in assay [12], the composite Z-score is -0.221 (inactive).
